Assay results from PubChem BioAssay (Tox21).
Records with an inconclusive call do not appear. Active and inactive are the calls of the source. Unless noted, the call rests on the fitted dose curve; in most records, active means well fitted curve in the direction sought with a large enough effect in the repeat runs; inconclusive means weak or mixed curves; inactive means no such curve, though single readings can be large; an effect the other way counts as inactive or inconclusive.

Key:
[1] = qHTS assay to identify small molecule agonists of the RXR signaling pathway - cell viability counter screen (AID 1159529); further: nearly all actives have a fitted effect of over 50% in size; further: potency means the concentration at half of the fitted maximal effect
Method in brief: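 Cell viability is measured by CellTiter-Glo luminescence, 30 min at room temperature, in wells already read for beta-lactamase. Engineered HEK 293T cells (RXR-alpha-UAS-bla) are dosed 16 hr at 37 C. Tetraoctyl ammonium bromide serves as positive control.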

[2] = qHTS assay to identify small molecule antagonists of the retinoid acid receptor (RAR) signaling pathway - cell viability counter screen (AID 1159551); further: nearly all actives have a fitted effect of over 35% in size; further: potency means the concentration at half of the fitted maximal effect
Method in brief: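 Viability of C3RL4 cells is quantified from ATP by luminescence after 6 h treatment at 37 C with compounds and 1 uM retinol.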

[3] = molecular target: Luciferin 4-monooxygenase (Photinus pyralis) (UniProt P08659); assay: qHTS assay to identify small molecule inhibitors of firefly luciferase (AID 1224835); further: nearly all actives have a fitted effect of over 25% in size; further: potency means the concentration at half of the fitted maximal effect
Chain of Luciferin 4-monooxygenase (Photinus pyralis) (P08659 whole entry, looked up): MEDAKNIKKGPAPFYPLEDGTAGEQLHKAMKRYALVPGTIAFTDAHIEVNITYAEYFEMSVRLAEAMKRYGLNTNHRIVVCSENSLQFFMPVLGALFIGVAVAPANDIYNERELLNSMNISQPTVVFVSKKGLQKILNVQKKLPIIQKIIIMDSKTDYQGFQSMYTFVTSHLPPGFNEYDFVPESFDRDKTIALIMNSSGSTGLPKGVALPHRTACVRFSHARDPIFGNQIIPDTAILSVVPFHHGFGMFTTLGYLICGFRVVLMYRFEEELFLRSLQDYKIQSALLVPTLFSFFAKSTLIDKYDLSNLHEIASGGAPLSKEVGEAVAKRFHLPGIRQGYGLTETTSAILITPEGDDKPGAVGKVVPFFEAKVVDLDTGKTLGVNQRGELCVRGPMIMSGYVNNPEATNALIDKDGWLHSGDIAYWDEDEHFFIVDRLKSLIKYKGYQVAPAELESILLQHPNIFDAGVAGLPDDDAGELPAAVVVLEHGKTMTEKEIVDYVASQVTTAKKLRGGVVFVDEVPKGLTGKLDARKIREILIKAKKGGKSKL
Method in brief: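 Biochemical qHTS: compounds run as interplate titrations against purified firefly enzyme, with D-luciferin and ATP each at its KM concentration. Light output recorded by CCD imaging.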

[4] = qHTS assay to identify small molecule agonists of the constitutive androstane receptor (CAR) signaling pathway - cell viability counter screen (AID 1224836); further: nearly all actives have a fitted effect of over 45% in size; further: potency means the concentration at half of the fitted maximal effect
Method in brief: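 Counter screen multiplexed with the CAR reporter readout: HepG2 cells co-transfected with hCAR and the CYP2B6-2.2kb construct receive a 15-concentration compound series and 0.75 uM PK11195 (final), then CellTiter-Fluor fluorescence is read after 23 h.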

[5] = qHTS assay to identify small molecule antagonists of the constitutive androstane receptor (CAR) signaling pathway - cell viability counter screen (AID 1224837); further: nearly all actives have a fitted effect of over 45% in size; further: potency means the concentration at half of the fitted maximal effect
Method in brief: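 In quantitative HTS format, compounds at 15 concentrations were applied to HepG2 cells double-transfected with hCAR and CYP2B6-2.2kb under 50 nM CITCO stimulation; live-cell protease activity was read after 23 hr via CellTiter-Fluor.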

[6] = molecular target: Nuclear receptor subfamily 1 group I member 3 (Homo sapiens) (UniProt Q14994); assay: qHTS assay to identify small molecule antagonists of the constitutive androstane receptor (CAR) signaling pathway (AID 1224838); further: nearly all actives have a fitted effect of over 40% in size; further: potency means the concentration at half of the fitted maximal effect
Chain of Nuclear receptor subfamily 1 group I member 3 (Homo sapiens) (Q14994 whole entry, looked up): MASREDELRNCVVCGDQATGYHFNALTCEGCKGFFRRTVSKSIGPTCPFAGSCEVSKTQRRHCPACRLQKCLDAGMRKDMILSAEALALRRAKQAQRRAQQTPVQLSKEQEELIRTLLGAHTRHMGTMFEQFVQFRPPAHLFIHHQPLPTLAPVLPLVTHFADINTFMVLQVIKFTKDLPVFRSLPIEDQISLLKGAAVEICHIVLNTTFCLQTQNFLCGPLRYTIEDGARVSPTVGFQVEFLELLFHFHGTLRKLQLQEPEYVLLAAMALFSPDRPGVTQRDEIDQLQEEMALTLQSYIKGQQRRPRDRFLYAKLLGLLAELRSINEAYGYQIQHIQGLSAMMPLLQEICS
Method in brief: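 CITCO-stimulated (50 nM final) HepG2 cells stably transfected with hCAR and CYP2B6-2.2kb luciferase were exposed to compounds at 15 concentrations for 24 h at 37 C/5% CO2. A luciferase reagent was added and luminescence recorded after 30 min.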

[7] = molecular target: Nuclear receptor subfamily 1 group I member 3 (Homo sapiens) (UniProt Q14994); assay: qHTS assay to identify small molecule agonists of the constitutive androstane receptor (CAR) signaling pathway (AID 1224839); further: nearly all actives have a fitted effect of over 15% in size; further: potency means the concentration at half of the fitted maximal effect
Method in brief: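 A 15-concentration quantitative screen uses HepG2 cells co-transfected stably with human CAR and CYP2B6-2.2kb reporter. Treatment lasts 24 h with 0.75 uM PK11195 final present; ONE-Glo luminescence is the signal.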

[8] = qHTS assay to identify small molecule antagonists of the estrogen related receptor signaling pathway with the pleiotropic PPARgamma coactivator (PGC) from Tox21 10K library - cell viability counter screen (AID 1224840; active means well fitted cell-killing curve with a large enough effect in the repeat runs, not every such curve was filed as active; further: nearly all actives have a fitted effect of over 40% in size; further: potency means the concentration at half of the fitted maximal effect)
Method in brief: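 Viability counter screen, PGC/ERR cells: 17.5 h compound exposure at 37 C, CellTiter-Fluor fluorescence endpoint.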

[9] = molecular target: Thyrotropin receptor (Homo sapiens) (UniProt P16473); assay: qHTS assay to identify small molecule agonists of the thyroid stimulating hormone receptor (TSHR) signaling pathway (AID 1224843; calls by dose curve; further: nearly all actives have a fitted effect of over 45% in size; further: potency means the concentration at half of the fitted maximal effect)
Chain of Thyrotropin receptor (Homo sapiens) (P16473 whole entry, looked up): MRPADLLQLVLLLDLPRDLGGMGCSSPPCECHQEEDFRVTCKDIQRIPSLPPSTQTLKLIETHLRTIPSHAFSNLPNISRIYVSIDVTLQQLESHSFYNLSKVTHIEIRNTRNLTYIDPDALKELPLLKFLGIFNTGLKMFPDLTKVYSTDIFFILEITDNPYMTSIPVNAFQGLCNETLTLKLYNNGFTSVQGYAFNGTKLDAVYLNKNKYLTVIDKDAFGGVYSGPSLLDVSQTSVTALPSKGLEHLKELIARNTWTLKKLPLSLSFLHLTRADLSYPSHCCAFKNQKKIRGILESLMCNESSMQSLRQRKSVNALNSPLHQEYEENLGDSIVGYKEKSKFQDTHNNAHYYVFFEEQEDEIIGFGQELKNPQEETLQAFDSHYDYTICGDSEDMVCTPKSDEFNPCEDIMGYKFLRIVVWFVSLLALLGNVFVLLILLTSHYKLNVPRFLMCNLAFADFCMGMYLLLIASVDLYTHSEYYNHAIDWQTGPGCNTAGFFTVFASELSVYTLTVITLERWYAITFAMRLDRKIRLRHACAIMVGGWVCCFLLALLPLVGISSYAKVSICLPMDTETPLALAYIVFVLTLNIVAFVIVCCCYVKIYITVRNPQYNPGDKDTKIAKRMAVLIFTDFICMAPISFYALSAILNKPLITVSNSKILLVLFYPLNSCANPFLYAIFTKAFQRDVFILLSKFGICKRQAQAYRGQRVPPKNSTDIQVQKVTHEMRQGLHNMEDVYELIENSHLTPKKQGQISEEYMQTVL
Method in brief: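 Agonist-mode screen: TSHR HEK293 cells received test chemicals for half an hour at room temperature, then HTRF cAMP detection reagents for one hour prior to fluorescence measurement. Each chemical ran as a 15-concentration series, triplicated.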

[10] = qHTS assay to identify small molecule agonists of the estrogen related receptor signaling pathway with the pleiotropic PPARgamma coactivator (PGC) from Tox21 10K library (AID 1224842); further: nearly all actives have a fitted effect of over 15% in size; further: potency means the concentration at half of the fitted maximal effect
Method in brief: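 PGC/ERR reporter cell line, 2,000 cells per well, incubated 6 h at 37 C before 23 nL compound in DMSO was added. After 18 h at 37 C, One-Glo luminescence read following 30 min at room temperature.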

[11] = qHTS assay to identify small molecule antagonists of the estrogen related receptor (ERR) signaling pathway from Tox21 library - cell viability counter screen (AID 1224834); further: nearly all actives have a fitted effect of over 30% in size; further: potency means the concentration at half of the fitted maximal effect
Method in brief: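 In this quantitative HTS format, ERR cells receive compounds in DMSO and are incubated for 17.5 h at 37 C. Live-cell protease activity is then detected with CellTiter-Fluor.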

[12] = qHTS assay to identify small molecule antagonists of the estrogen related receptor signaling pathway with the pleiotropic PPARgamma coactivator (PGC) from Tox21 10K library (AID 1224841; call rule not given here; further: actives are mostly falling curves and most rising ones were filed inactive; nearly all actives have a fitted effect of over 50% in size; further: potency means the concentration at half of the fitted maximal effect)
Method in brief: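 In the PGC/ERR line, DMSO solutions of test chemicals are pin-delivered to 2,000 cells/well six hours after dispensing. Following eighteen hours' incubation, One-Glo reagent is added and luminescence recorded.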

[13] = qHTS assay to identify small molecule antagonists of the retinoic acid receptor (RAR) signaling pathway (AID 1159552; further: nearly all actives have a fitted effect of over 50% in size; further: potency means the concentration at half of the fitted maximal effect)
Method in brief: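 Quantitative HTS in C3RL4 RARE-luciferase reporter cells. Compounds were added with 1 uM (final) retinol; luminescence was read after 6 hr.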

[14] = qHTS assay to identify small molecule agonists of the retinoic acid receptor (RAR) signaling pathway (AID 1159553)
Method in brief: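 Compounds dissolved in DMSO were pinned onto C3RL4 cells seeded the previous day, and plates were held 6 hr at 37 C. RARE-driven luciferase output was then read by luminescence.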

[15] = qHTS assay to identify small molecule antagonists of the estrogen related receptor (ERR) signaling pathway (AID 1224819; further: potency means the concentration at half of the fitted maximal effect; nearly all actives have a fitted effect of over 50% in size)
Method in brief: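 ERR reporter cells were plated at 2,000 cells/well and left 6 h at 37 C/5% CO2 before pin-tool transfer of compounds in DMSO. After 18 h at 37 C, One-Glo was added and luminescence was read 30 min later at room temperature.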

[16] = qHTS assay to identify small molecule agonists of the estrogen related receptor (ERR) signaling pathway (AID 1224820)
Method in brief: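 An ERR cell line provided by NTP was seeded at 2,000 cells per well and allowed to settle for 6 h before compounds in DMSO were added. After 18 h at 37 C, luciferase activity was measured by One-Glo luminescence.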

[17] = tested on: estrogen-related receptor alpha (ERRalpha) with PGC-1alpha coactivator, human; assay: qHTS assay to identify small molecule antagonists of the estrogen related receptor signaling pathway with the pleiotropic PPARgamma coactivator (PGC) (AID 1224821; calls by dose curve)
Method in brief: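 A PGC/ERR cell line supplied by NTP is seeded, allowed 6 h at 37 C, and treated with test compounds in DMSO for 18 h. Signal is then measured as luciferase luminescence using One-Glo.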

[18] = qHTS assay to identify small molecule agonists of the estrogen related receptor signaling pathway with the pleiotropic PPARgamma coactivator (PGC) (AID 1224823)
Method in brief: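 Compounds dissolved in DMSO are added by pin tool to PGC/ERR cells that have settled for 6 h, and incubation continues 18 h at 37 C. Reporter output is measured as One-Glo luminescence.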

Measured: Potency

CCC(CN)=C(c1ccccc1)c1ccccc1
inactive: [1] | [2] | [3] | [4] | [5] | [6] | [7] | [8] | [9]

Cc1oc(-c2ccccc2)nc1CCC(=O)c1ccc(CC2SC(=O)NC2=O)cc1 (stereo not given)
inactive: [1] | [2] | [3] | [4] | [5] | [6] | [7] | [10] | [9]

Cc1cc(O)c(C(C)(C)C)cc1Sc1cc(C(C)(C)C)c(O)cc1C
inactive: [3] | [7]
active: [1] 12.3 µM | [2] 61 µM | [11] 30.6 µM | [4] 48.5 µM | [5] 54.4 µM | [6] 21.6 µM | [9] 9.67 µM

Cc1onc(-c2c(Cl)cccc2Cl)c1C(=O)N[C@@H]1C(=O)N2[C@@H]1SC(C)(C)[C@@H]2C(=O)O
inactive: [1] | [2] | [11] | [4] | [5] | [6] | [7] | [8] | [12] | [10] | [9]

Cc1c(C)c2c(c(C)c1O)CCC(C)(COc1ccc(CC3SC(=O)NC3=O)cc1)O2 (stereo not given)
inactive: [1] | [2] | [11] | [3] | [4] | [5] | [6] | [7] | [8] | [9]

COc1ccc(C(=O)/C(Br)=C\C(=O)O)cc1
active: [11] 54.5 µM | [10] 24.3 µM
inactive: [1] | [2] | [5] | [6] | [12] | [9]

O=C1c2c(O)ccc(Nc3ccc(CCO)cc3)c2C(=O)c2c([N+](=O)[O-])ccc(O)c21
inactive: [1] | [13] | [6]
active: [11] 38.6 µM | [3] 17.8 µM | [7] 27.3 µM

O=c1c(-c2ccccc2)c1-c1ccccc1
active: [1] 6.01 µM | [13] 4.22 µM | [12] 9.44 µM
inactive: [4] | [5] | [10]

O=C(Nc1cccc(C(F)(F)F)c1)c1cc(Br)cc(Br)c1O
active: [1] 21.9 µM | [3] 3.99 µM | [6] 15.4 µM | [8] 6.86 µM
inactive: [13] | [14] | [7] | [9]

Nc1ccc2cc(S(=O)(=O)O)cc(O)c2c1N=Nc1ccccc1C(F)(F)F
active: [3] 63.3 µM
inactive: [1] | [13] | [14] | [6] | [7] | [8] | [10]

CCCCCCCC[N+](CCCCCCCC)(CCCCCCCC)CCCCCCCC
active: [1] 13.8 µM | [2] 27.3 µM | [4] 9.67 µM | [5] 9.67 µM | [6] 21.6 µM | [8] 21.6 µM
inactive: [7] | [10]

CN(C)C(=O)C1(N2CCCCC2)CCN(CC[C@@]2(c3ccc(Cl)c(Cl)c3)CN(C(=O)c3ccccc3)CCO2)CC1
inactive: [3] | [7] | [10]
active: [1] 16.2 µM | [13] 28.6 µM | [4] 50.9 µM | [5] 50.9 µM | [6] 50.9 µM | [8] 28.6 µM

CC(C)(C)C1CCC(CC2=C(O)c3ccccc3C(=O)C2=O)CC1 (stereo not given)
inactive: [1] | [14] | [11] | [3] | [6] | [7] | [10] | [9]

CCCCN1C(=O)[C@@H]([C@H](O)C2CCCCC2)NC(=O)C12CCN(Cc1ccc(Oc3ccc(C(=O)O)cc3)cc1)CC2
inactive: [1] | [2] | [3] | [4] | [6] | [7] | [12] | [9]

CCOC(=O)c1nc(C(Cl)(Cl)Cl)n(-c2ccc(Cl)cc2Cl)n1
inactive: [2] | [3] | [7] | [10]
active: [1] 49 µM

CC(=O)N1CCN(c2ccc(OC[C@H]3CO[C@](Cn4ccnc4)(c4ccc(Cl)cc4Cl)O3)cc2)CC1
inactive: [16] | [18] | [3] | [6] | [10]
active: [1] 17.4 µM | [15] 9.08 µM | [17] 29.8 µM | [11] 27.3 µM | [4] 48.6 µM | [5] 48.6 µM | [8] 24.3 µM | [12] 27.3 µM

COc1ccc(CN2CCN(C(c3ccc(F)cc3)c3ccc(F)cc3)CC2)c(OC)c1OC
active: [1] 13.4 µM | [8] 26.6 µM | [12] 11.9 µM
inactive: [2] | [3] | [7] | [10]

N/C(=N\N=C\c1ccc(Cl)cc1)N/N=C/c1ccc(Cl)cc1
inactive: [14] | [4] | [5] | [6] | [7] | [12] | [10] | [9]
active: [1] 19 µM | [11] 33.5 µM | [3] 9.77 µM

CSc1ccc2c(c1)C(N1CCN(C)CC1)Cc1ccccc1S2 (stereo not given)
inactive: [2] | [3] | [4] | [6] | [7]
active: [1] 23.9 µM

[Cl][Au]([Cl])[Cl]
active: [1] 24.5 µM | [13] 30.6 µM | [4] 7.7 µM | [5] 3.86 µM | [8] 7.7 µM | [12] 1.72 µM
